The list is not random: actives were taken first. Their share in the collection is about 18%.
GCN5L2 inh: inhibitors of human GCN5L2 histone acetyltransferase. GCN5L2 HAT assay, ThioGlo1 CoA-SH fluorescence. Potency, µM (titrated, usually from 58.9 µM), for the others: at the highest dose activity change, negative = inhibition, actives largely listed as inhibitors. 0.21% of 390,000 active
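Fluorescence readout, Ex340nm/Em540nm: ThioGlo1 (50uM final) reacts with free CoA thiol released as 20nM GCN5L2 acetylates H3(1-25) peptide (75uM) using acetyl-CoA (70uM). Compound and enzyme sat 15 min beforehand; 20 min room-temperature reaction.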
VDR inh: vitamin D3 receptor (human) inhibition. AID 504847. VDR-SRC2-3 peptide fluorescence polarization, 2 h. 0.93% of 400,000 active. Potency, µM, for inactives: max response, negative = inhibition, usual class: inhibitors
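FP read-out; VDR + SRC2-3 coactivator peptide; 23 nl compound by pintool; 2 h RT incubation; reagents held at 4 deg C, protected from light.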
DT40 TDP1 CPT: growth inhibition of DT40 Tdp1-/-;hTDP1 cells with camptothecin (screen for TDP1 inhibitors); 12% of 420,000 active; chicken DT40 Tdp1-/-;hTDP1 cells + 20 nM CPT, ATP luminescence, 48 h; Potency, µM (top dose mostly 46.2 µM), for the others: at the top dose activity change, negative = growth inhibition, usual class: inhibitors; AID 686979; also: nearly all actives have a fitted effect of over 55% in size
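Cell growth measured by CellTiter-Glo luminescence after a minimum 48 h, 37 C compound exposure with 20 nM CPT in Tdp1-knockout DT40 cells stably expressing hTDP1, seeded 400/well; qHTS titration format.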
PLK1 PBD block: PLK1 (human) polo-box domain binding inhibition. P53350. Plk1 PBD binding of FITC phosphopeptide, fluorescence polarization. Potency, µM, inactives show max response, negative = inhibition, usual class: inhibitors. 2.8% of 360,000 active. AID 720504; also: series mostly up to about 57 µM; nearly all actives have a fitted effect of over 65% in size
TDP1 block: blocks human tyrosyl-DNA phosphodiesterase 1; Q9NUW8; recombinant TDP1, AlphaScreen DNA substrate cleavage; Potency, µM (top dose mostly 130 µM), inactives show top-dose activity change, negative = inhibition, most hits filed as inhibitors; 0.28% of 350,000 active; also: nearly all actives have a fitted effect of over 40% in size
Target sequence (Q9NUW8 whole entry, looked up): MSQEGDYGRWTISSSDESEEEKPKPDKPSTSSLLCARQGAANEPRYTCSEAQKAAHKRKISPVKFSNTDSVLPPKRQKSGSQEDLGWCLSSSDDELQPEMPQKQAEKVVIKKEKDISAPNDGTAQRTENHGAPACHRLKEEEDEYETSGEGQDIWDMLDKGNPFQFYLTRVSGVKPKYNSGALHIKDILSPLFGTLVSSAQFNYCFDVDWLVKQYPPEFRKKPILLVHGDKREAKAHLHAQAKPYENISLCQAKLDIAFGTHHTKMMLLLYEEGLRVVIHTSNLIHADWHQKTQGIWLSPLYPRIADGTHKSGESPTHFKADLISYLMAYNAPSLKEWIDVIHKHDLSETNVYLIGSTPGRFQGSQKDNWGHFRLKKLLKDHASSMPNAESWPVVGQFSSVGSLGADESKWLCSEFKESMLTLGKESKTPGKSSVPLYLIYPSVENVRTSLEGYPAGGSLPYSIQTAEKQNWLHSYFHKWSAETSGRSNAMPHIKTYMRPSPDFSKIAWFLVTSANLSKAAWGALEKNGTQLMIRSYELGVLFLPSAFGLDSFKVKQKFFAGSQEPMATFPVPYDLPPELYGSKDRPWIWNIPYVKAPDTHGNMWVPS
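Here, a 5' biotin and 3' phosphotyrosine-FITC DNA oligonucleotide reports Tdp1 activity: intact substrate bridges AlphaScreen beads, while cleavage leaves a 3' phosphate and drops signal. All incubations at room temperature.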
DT40 TDP1 no CPT: qHTS for Inhibitors of human tyrosyl-DNA phosphodiesterase 1 (TDP1): qHTS in cells in absence of CPT; AID 686978, 2013; DT40 Tdp1-/- hTDP1 cells, no CPT, ATP luminescence, 48 h; 15% of 420,000 active; Potency, µM (top dose mostly 46.2 µM), for the others: top-dose activity change, negative = growth inhibition, usual class: inhibitors; also: nearly all actives have a fitted effect of over 55% in size
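Seeded 400 DT40-hTDP1 cells/well (vehicle DMSO, no 20 nM CPT); pinned compounds; ≥48 hr at 37 °C; CellTiter-Glo luminescence as viability measure.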
* marks the source's active call; other numbers are inactive results; ? = inconclusive; . = no result shown. Calls follow the shape of the dose curve; as a rule, active = well fitted curve in the direction sought with a large enough effect; inconclusive = small, poorly fitted or top-dose-only effect, or another doubt; inactive = no such curve, though single readings can be large; an effect the other way counts as inactive or inconclusive. % is scaled to controls: 0 for no effect and ±100 for the full control effect; potency is read from the fitted curve at half-maximal effect.

SMILES	GCN5L2 inh	VDR inh	DT40 TDP1 CPT	PLK1 PBD block	TDP1 block	DT40 TDP1 no CPT
COc1ccc(/C=N/NC(=O)COc2ccccc2-c2ccccc2)cc1	4.6%	4.3%	0.581µM*	-9.9%	0.0%	0.651µM*
CCOC(=O)C1CCN(C(=O)c2ccc3c(c2)sc2nc(-c4ccc(OCC)cc4)cn23)CC1	-7.9%	-0.6%	7.31µM*	.	1.3%	6.51µM*
CO/S(=N\S(=O)(=O)c1ccc(Cl)cc1)c1ccc([N+](=O)[O-])cc1 (centres undefined)	-11.5%	?	.	.	.	.
O=C(CCNc1cccc(F)c1)c1cc2ccccc2o1	-27.2%	?	16.4µM*	?	6.3%	14.6µM*
COCCn1c(C)cc(C2=NNC(=Nc3ccc(OC)cc3)SC2)c1C	-1.4%	-14.8%	23.1µM*	?	4.4%	11.6µM*
COc1ccc(OC)c(/C=C/C(=O)N(C)CC(=O)Nc2ccc(C)cc2)c1	-29.7%	3.1%	6.51µM*	0.0%	1.9%	10.3µM*
C[C@@H]1Cc2[nH][nH]c(=O)c2[C@H](c2ccc(Cl)cc2)O1	.	.	-4.3%	?	.	-17.2%
CC(C)C(N)c1csc(NC(=O)Nc2cccc(C(F)(F)F)c2)n1 (centres undefined)	.	.	14.6µM*	2.9%	.	14.6µM*
CCCC(=O)Nc1cc(S(=O)(=O)N2CCOCC2)ccc1N1CCCCC1	1.7%	89.1µM*	-28.9%	23.8µM*	2.2%	?
O=C(COC(=O)c1ccc(O)cc1)Nc1ccc(N2CCCCC2)cc1	-5.0%	4.3%	?	-6.0%	9.0%	20.6µM*
CSc1cccc(NC(=O)C2CCCN(S(=O)(=O)c3cccs3)C2)c1 (centres undefined)	-10.4%	8.3%	?	1.4%	2.2%	18.4µM*
COc1ccc(S(=O)(=O)Nc2ccccc2C(=O)NCc2cccnc2)cc1OC	-3.9%	-19.8%	1.0%	-7.2%	.	8.9%
COc1cccc2c1OCC([C@@H]1C[C@H]3CN(Cc4cccc(Cl)c4)C(=O)[C@]34CCCN14)=C2	4.8%	-17.7%	16.4µM*	-3.5%	0.0%	?
CCc1cc(/C=C/c2ccnc3ccccc23)ccc1N(C)C	.	.	5.01µM*	.	.	2.82µM*
Cc1c(C(=O)N2CCCc3ccccc32)oc2ccc(S(=O)(=O)N3CCOCC3)cc12	-12.5%	-21.2%	14.1µM*	-13.1%	2.0%	11.2µM*
COc1ccc(C(=O)N2CCC3(CC2)CN(c2ccncc2)C3)cc1	-2.1%	-0.7%	-16.7%	.	.	?
CN1C(C)(C)CC(O)(C(=O)O)CC1(C)C	.	.	-11.1%	-18.6%	.	-0.9%
COc1ccc(NC(=O)C2(C)CCN2Cc2ccccc2OC(F)F)cc1OC (centres undefined)	.	.	?	7.1%	.	11.6µM*
COc1ccc([C@H]2CC(=O)C=C(c3ccc(-c4ccccc4)c(F)c3)C2)cc1OC	-13.8%	-15.8%	?	2.6%	0.3%	?
CCN(CCCN(C)C)c1ccc(/C=C/c2ccnc3ccccc23)cc1	.	.	?	.	.	15.8µM*
CCCCCC1C(=O)CCC1CC(=O)O (centres undefined)	-5.4%	-11.5%	-1.1%	.	4.5%	-7.3%
COc1ccc(/C=C/C(=O)Nc2nnc(C(C)C)s2)cc1OC	0.9%	-10.9%	6.2%	2.6%	2.6%	-12.7%
COc1cc(C)ccc1OC(C)C(=O)Nc1ccc(N2CCCCC2)cc1 (centres undefined)	-4.2%	-2.4%	?	-6.1%	4.9%	13µM*
Cn1c2c(c(=O)n(C)c1=O)C(NS(=O)(=O)c1ccc(Cl)cc1)(C(F)(F)F)C(=O)N2 (centres undefined)	-14.0%	-1.5%	-17.1%	-4.6%	0.5%	-1.1%
CCN(CC)CCNC(=S)Nc1ccc2nc(N3CCOCC3)cc(C)c2c1	-21.2%	-25.7%	?	?	.	-26.5%
COc1ccc(N2CCN(Cc3nc4c(c(=O)[nH]c(=O)n4C)n3Cc3ccccc3)CC2)cc1	0.9%	-16.7%	0.8%	.	3.8%	-8.9%
